The panel holds about 83,000 compounds, 20% with a hit somewhere; the sample as a whole holds those more often.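 Step 1: grow cells in 96-well plates. Step 2: add test compound at a single concentration. Step 3: incubate 48 h. Step 4: record percent growth.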 Unmarked numbers belong to inactive results. The source made the active and inactive calls. How the source made its calls: active means growth percent below 10; inactive means the rest.
Assays:
Test in all cases: NCI-60 one-dose screen, 48 h (100 = growth as untreated, 0 = no growth, -100 = all killed)
Details in all cases: 10 µM
[1] = tested on: HCT-15 colon
[2] = tested on: HT29 colon
[3] = tested on: SNB-75 CNS
[4] = tested on: SNB-19 CNS
[5] = tested on: U251 CNS
[6] = tested on: PC-3 prostate
[7] = tested on: SK-MEL-5 melanoma
[8] = tested on: UACC-62 melanoma
[9] = tested on: LOX IMVI melanoma
[10] = tested on: SK-MEL-28 melanoma
[11] = tested on: SK-MEL-2 melanoma
[12] = tested on: EKVX NSCLC
[13] = tested on: SN12C renal
[14] = tested on: UO-31 renal
[15] = tested on: TK-10 renal
[16] = tested on: ACHN renal
[17] = tested on: CAKI-1 renal
[18] = tested on: A498 renal
[19] = tested on: CCRF-CEM leukemia
[20] = tested on: MOLT-4 leukemia

| SMILES | growth [1] | growth [2] | growth [3] | growth [4] | growth [5] | growth [6] | growth [7] | growth [8] | growth [9] | growth [10] | growth [11] | growth [12] | growth [13] | growth [14] | growth [15] | growth [16] | growth [17] | growth [18] | growth [19] | growth [20] |
| --- | --- | --- | --- | --- | --- | --- | --- | --- | --- | --- | --- | --- | --- | --- | --- | --- | --- | --- | --- | --- |
| Cc1ccc(C(=O)NNC(=O)CSc2nc3ccccc3c(=O)[nH]2)cc1 | 103% | 111% | 83.1% | 92.8% | 104% | 90.4% | 98.7% | 89.4% | 96.3% | 104% | 107% | 97.2% | 94.1% | 75.2% | 107% | 107% | 95.7% | 94.6% | 98.8% | 96.4% |
| COc1ccc(/C=N/N=C(\C)c2ccc3c(c2)Nc2ccccc2S3)cc1O | 29.8% | 85.3% | 66% | 63.7% | 64.5% | 45.4% | -23.5% (active) | 58.9% | 21% | 60.9% | 48.5% | 40.4% | 70.1% | 47% | 70.6% | 43.3% | 55.1% | 75.5% | – | 13.6% |
| CC1=C(c2cc(-c3ccc(Cl)cc3)c(C#N)c(N)n2)C(c2ccccc2)NC(=S)N1 (stereo not given) | 10.9% | 24.7% | 36.5% | 75.4% | 38.8% | 49.8% | 58.1% | 62.7% | -49.2% (active) | 57.7% | 98.6% | 98.6% | 62.2% | 63.5% | 114% | 19.6% | 72.3% | 137% | 7.65% (active) | 6.11% (active) |
| O=C(O)CCCCCCCCCCN1C(=O)/C(=C/c2cnc(-c3ccc(Cl)cc3)s2)SC1=S | 26.3% | 96.3% | 73.3% | 27.1% | -13% (active) | 25.4% | 27.4% | 0.545% (active) | 5.11% (active) | 40% | -38.6% (active) | -12.5% (active) | -57.4% (active) | 38.1% | 58.2% | 22.1% | 12.2% | 83.2% | – | 19.7% |
| CC(=O)Nc1ccc(-n2cnc3cc(-c4ccc(O)cc4)ccc32)cc1F | 5.21% (active) | -9.81% (active) | 24.1% | 36.2% | 16.7% | 22.8% | 12.5% | 13.9% | 27.8% | 49.4% | 36.3% | 60.6% | 21.5% | 20.7% | 49.2% | 20.4% | 17.9% | 72.4% | 8% (active) | -0.0266% (active) |
| COc1ccc2ncc(C#Cc3cncc(C(=O)Nc4ccc(CN5CCN(C)CC5)c(C(F)(F)F)c4)c3)n2n1 | -91.3% (active) | -51.8% (active) | -91.1% (active) | -86.2% (active) | -59.8% (active) | -59.6% (active) | -100% (active) | -79.6% (active) | -94.6% (active) | -91.8% (active) | -55.3% (active) | -99.7% (active) | -93.5% (active) | -90.1% (active) | -76% (active) | -98.3% (active) | -75.8% (active) | 31.7% | 2.67% (active) | -26.7% (active) |
| COc1ccc(CCN2C(=O)/C(=C/c3csc(C#N)n3)SC2=S)cc1 | -51.7% (active) | -49.4% (active) | 53.2% | 72.2% | 21.4% | 32.8% | 36.6% | -26.6% (active) | -78.5% (active) | -10.9% (active) | -0.186% (active) | 20% | -38.2% (active) | -43.9% (active) | 13.3% | 4.4% (active) | -0.602% (active) | 61.4% | – | -11.2% (active) |
| COc1ccc(CCN2C(=O)/C(=C/c3csc(C#N)n3)SC2=S)cc1OC | -45.4% (active) | -48.4% (active) | 71.7% | 80% | 89.8% | 71.6% | 74.2% | 46.8% | -62.7% (active) | 18.9% | 85.6% | 79.8% | 31.8% | 15.5% | 1.31% (active) | 8.31% (active) | 25.3% | 80% | – | -10.7% (active) |
| COc1ccc(C2NC(=S)NC(C)=C2C(=O)OC(C)C)cc1OC (stereo not given) | 105% | 115% | 94.9% | 98.9% | 102% | 96% | 98.9% | 90.5% | 99.3% | 109% | 114% | 97.9% | 101% | 83.5% | 106% | 107% | 97.4% | 114% | – | 102% |
| COc1ccccc1[C@H]1C(C(=O)c2ccc(Cl)cc2)C2(N[C@@H]1c1ccccc1)C(=O)Nc1ccccc12 (stereo not given in full) | -18.7% (active) | -53.1% (active) | 55.6% | 13.7% | -31% (active) | 5.37% (active) | -87.2% (active) | -74.9% (active) | -97.3% (active) | -36.6% (active) | -85.9% (active) | 3.23% (active) | -89% (active) | 1.13% (active) | 8.59% (active) | -3.58% (active) | 4.17% (active) | -19.2% (active) | – | -17.7% (active) |
| O=C(Nc1cc(Cl)cc(Cl)c1)Nc1cc(Cl)cc(Cl)c1 | -23.1% (active) | -20.9% (active) | -14.1% (active) | 5.6% (active) | -23.2% (active) | 0.387% (active) | -100% (active) | -66.1% (active) | -91.1% (active) | -12.1% (active) | -48.4% (active) | -12% (active) | -34.3% (active) | -8.17% (active) | 0.158% (active) | -19.4% (active) | -32.4% (active) | – | -33.5% (active) | -36.2% (active) |
| COc1cc(/C=C/C(=O)c2ccc(NC(=O)CSc3nnc(-c4c[nH]c5ccccc45)n3-c3ccccc3)cc2)cc(OC)c1OC | 23.5% | 51% | 94.9% | 68.9% | 18.7% | 65.6% | 90.2% | 59.1% | 4.61% (active) | 104% | 99.9% | 90.6% | 74.2% | 75% | 117% | 89.3% | 95.7% | – | 60.5% | 41.5% |
| COc1ccc2[nH]c(O)c(N=NC(=O)COc3ccc(NC(=O)Nc4ccc(Cl)c(Cl)c4)cc3)c2c1 | 56.1% | -88.4% (active) | -37% (active) | 7.22% (active) | -94.2% (active) | -33.4% (active) | -56.3% (active) | 14.4% | -100% (active) | -59.8% (active) | 14.5% | 31.9% | -42% (active) | 111% | 15.5% | 57% | 60.7% | – | 20.8% | – |

From PubChem BioAssay (NCI)
